# According to PubChem BioAssay:
# For some of these results: Entries with a potency or affinity are not part of this list. The source made the active and inactive calls. Unless noted, how the calls were made is not given here.
# Key:
# [1] = antimalarial activity against Dd2 strain (AID 2302;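 active means growth inhibition above 50% at the single 2 µM test dose, taken to imply half-maximal potency below 2 µM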;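 further: 0% = DMSO untreated growth and 100% = chloroquine plus artemisinin killed control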); settings: P. falciparum Dd2 in RBCs, LDH growth readout, 72 h; at 2 µM; stronger effect = higher value
# [2] = human hepatoma cell viability loss – ATP luminescence, cytotoxicity control for P. falciparum antimalarial project, primary screen (AID 2303;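 active means inhibition above 50%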;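 further: 0% = DMSO wells and 100% = digitonin-killed cells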); settings: HepG2 viability, 24-48 h, at 10 µM, stronger effect = higher value
# [3] = target: L-lactate dehydrogenase (Plasmodium falciparum (isolate CDC / Honduras)) (UniProt Q27743); assay: PfLDH activity inhibition – cell lysate, 3D7 strain, counter-screen for P. falciparum growth inhibition project (AID 2304);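 further: 0% = vehicle and 100% = reference inhibitor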; settings: P. falciparum 3D7 crude extract, LDH APAD/NBT absorbance; at 2 µM; stronger effect = higher value
# [4] = inhibition of 3D7 malaria parasite growth – strain 3D7 (AID 2306);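 further: 0% = DMSO wells and 100% = chloroquine plus artemisinin control wells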; settings: P. falciparum 3D7 erythrocytic growth, LDH absorbance, 72 h; at 2 µM; stronger effect = higher value
# [5] = liver-stage malaria parasite load reduction – cell-based, known kinase inhibitor set, luminescence, hepatoma host viability (AID 624392); settings: Plasmodium liver stage in hepatoma cells, luciferase luminescence, concentration not given here; liver cell % of control: measured here: host liver cell viability; parasite % of control: stronger effect = lower value;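 further: infected cells incubated roughly two days before readout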
# [6] = altered dexamethasone sensitivity, NF-kB reporter, cell-based, luciferase, IL-1B stimulus (AID 624486); settings: IL-1B + dexamethasone, luminescence; percent of negative control (+Dex): actives lie on both sides, concentration not given here; z-score: measured here: IL-1B alone, no Dex;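 on percent of negative control (+Dex): 100% = mean signal of vehicle control wells on the plate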
# [7] = C. elegans survival during P. aeruginosa infection – whole organism (AID 651566);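 further: tested at 14 µM; sign flipped so higher z means a lower ratio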; settings: C. elegans killed by P. aeruginosa, survival ratio
# [8] = pro-inflammatory signaling induction in mouse macrophages – cell-based, murine, luminescence (AID 652131); settings: murine macrophage pro-inflammatory reporter, stronger effect = higher value
# [9] = inducers of IRF3 signaling, differentiated THP-1 – cell-based, PMA-stimulated THP-1, luminescence (AID 1053176); settings: PMA-differentiated THP-1, IRF3 reporter luminescence; stronger effect = higher value
# [10] = target: Calcium-dependent protein kinase 1 (Plasmodium falciparum (isolate 3D7)) (UniProt P62344); assay: PfCDPK1 kinase inhibitors, biochemical, TCAMS library (AID 1159585; cut-off not given, nearly all actives have IC50 up to about 0.98 µM;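 further: inhibitors leave more ATP so luminescence rises with inhibition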); settings: recombinant PfCDPK1, Kinase-Glo ATP depletion luminescence
# [11] = target: Plasmodium falciparum protein kinase 6 (PK6, PF3D7_1337100) (UniProt Q8IDW1); assay: PfPK6 kinase inhibitors, biochemical, TCAMS library (AID 1159586); settings: recombinant PfPK6, Kinase-Glo ATP depletion luminescence
# [12] = target: Protein kinase 7 (PK7), Plasmodium falciparum 3D7 (PF3D7_0213400) (UniProt Q7YTF7); assay: inhibition of Plasmodium PK7 catalytic activity – biochemical, TCAMS antimalarial set, Kinase-Glo luminescence (AID 1159587); settings: recombinant PfPK7, Kinase-Glo ATP depletion luminescence
# [13] = target: Calcium-dependent protein kinase 4 (Plasmodium falciparum (isolate 3D7)) (UniProt Q8IBS5); assay: PfCDPK4 kinase inhibitors, biochemical, TCAMS library (AID 1159588; cut-off not given, nearly all actives have IC50 up to about 0.91 µM); settings: recombinant PfCDPK4, Kinase-Glo ATP depletion luminescence
# [14] = MELAS cybrid and Rieske KO viability enhancers – cell-based, MELAS cybrids, Rieske KO mouse fibroblasts, CellTiter-Glo, primary screen (AID 1508586;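 active means mean z-score across replicates of 1.96 or higher in either the MELAS or the Rieske mutant cell line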;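 further: z relative to plate mean and SD of compound and empty wells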); settings: low glucose
# [15] = target: Cellular tumor antigen p53 (Homo sapiens) (UniProt P04637); assay: GFP-p53 level modulators in HPV16+ cells – imaging, known kinase inhibitor set, EGFP/DsRed ratio (AID 1053116); settings: GFP-p53 stability, stronger effect = higher value; EGFP object count: measured here: GFP-p53 positive objects count;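 further: cells exposed to compounds for 24 h at 37 °C before reading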
# [16] = MELAS cybrid survival, CellTiter-Glo 48 h, stronger effect = higher value
# [17] = Rieske KO mouse fibroblast survival, CellTiter-Glo 72 h
# Chain of Cellular tumor antigen p53 (Homo sapiens) (P04637 whole entry, looked up): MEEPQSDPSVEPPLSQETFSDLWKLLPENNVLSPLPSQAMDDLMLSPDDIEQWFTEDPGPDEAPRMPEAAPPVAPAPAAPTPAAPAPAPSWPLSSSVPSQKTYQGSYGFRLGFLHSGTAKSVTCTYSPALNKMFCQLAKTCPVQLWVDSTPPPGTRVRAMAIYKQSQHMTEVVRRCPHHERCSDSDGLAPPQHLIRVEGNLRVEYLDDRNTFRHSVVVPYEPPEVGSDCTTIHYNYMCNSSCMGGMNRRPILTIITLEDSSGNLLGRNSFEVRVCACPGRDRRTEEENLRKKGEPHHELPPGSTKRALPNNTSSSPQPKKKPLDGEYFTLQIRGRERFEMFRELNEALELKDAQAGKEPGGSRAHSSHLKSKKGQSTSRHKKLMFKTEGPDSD
# Chain of Calcium-dependent protein kinase 4 (Plasmodium falciparum (isolate 3D7)) (Q8IBS5 whole entry, looked up): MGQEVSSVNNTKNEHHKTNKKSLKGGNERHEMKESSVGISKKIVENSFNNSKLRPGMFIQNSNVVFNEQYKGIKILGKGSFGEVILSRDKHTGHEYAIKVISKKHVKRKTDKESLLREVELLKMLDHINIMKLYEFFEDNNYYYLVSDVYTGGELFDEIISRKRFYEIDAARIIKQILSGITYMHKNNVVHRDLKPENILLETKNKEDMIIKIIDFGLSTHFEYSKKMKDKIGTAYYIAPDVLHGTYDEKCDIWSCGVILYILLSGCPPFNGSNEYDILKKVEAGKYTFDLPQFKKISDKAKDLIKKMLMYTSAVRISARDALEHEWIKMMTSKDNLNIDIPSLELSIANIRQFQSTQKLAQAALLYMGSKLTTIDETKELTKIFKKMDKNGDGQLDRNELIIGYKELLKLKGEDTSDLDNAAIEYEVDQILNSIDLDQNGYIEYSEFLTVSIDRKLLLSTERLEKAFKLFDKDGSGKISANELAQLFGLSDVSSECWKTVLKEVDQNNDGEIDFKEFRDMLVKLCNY
# Chain of Protein kinase 7 (PK7), Plasmodium falciparum 3D7 (PF3D7_0213400) (Q7YTF7 1-343): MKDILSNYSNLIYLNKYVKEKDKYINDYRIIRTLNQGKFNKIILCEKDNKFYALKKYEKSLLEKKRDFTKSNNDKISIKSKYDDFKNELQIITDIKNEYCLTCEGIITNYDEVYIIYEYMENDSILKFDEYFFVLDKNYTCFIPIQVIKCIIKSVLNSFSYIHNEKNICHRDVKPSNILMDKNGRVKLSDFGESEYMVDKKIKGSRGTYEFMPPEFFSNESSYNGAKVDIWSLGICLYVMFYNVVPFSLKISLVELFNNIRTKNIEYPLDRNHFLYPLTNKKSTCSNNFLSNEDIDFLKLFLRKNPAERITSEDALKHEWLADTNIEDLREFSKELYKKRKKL
# Chain of L-lactate dehydrogenase (Plasmodium falciparum (isolate CDC / Honduras)) (Q27743 whole entry, looked up): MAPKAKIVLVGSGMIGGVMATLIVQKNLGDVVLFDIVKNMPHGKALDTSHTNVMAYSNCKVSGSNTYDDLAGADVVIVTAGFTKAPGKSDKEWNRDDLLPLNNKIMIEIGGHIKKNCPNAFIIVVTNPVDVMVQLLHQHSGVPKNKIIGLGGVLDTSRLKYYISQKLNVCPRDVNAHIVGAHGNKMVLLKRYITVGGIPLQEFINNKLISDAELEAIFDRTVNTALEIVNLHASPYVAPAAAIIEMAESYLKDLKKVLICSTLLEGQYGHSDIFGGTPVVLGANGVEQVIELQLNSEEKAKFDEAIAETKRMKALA
# Chain of Plasmodium falciparum protein kinase 6 (PK6, PF3D7_1337100) (Q8IDW1 1-305): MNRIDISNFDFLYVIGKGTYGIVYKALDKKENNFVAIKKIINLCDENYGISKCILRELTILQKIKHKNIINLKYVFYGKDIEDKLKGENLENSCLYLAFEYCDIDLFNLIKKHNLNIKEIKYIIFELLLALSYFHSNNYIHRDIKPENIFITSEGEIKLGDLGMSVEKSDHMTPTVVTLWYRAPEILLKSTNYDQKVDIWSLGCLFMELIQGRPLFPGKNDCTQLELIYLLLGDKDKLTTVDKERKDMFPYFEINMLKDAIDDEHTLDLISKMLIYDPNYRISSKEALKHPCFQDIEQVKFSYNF
# Chain of Calcium-dependent protein kinase 1 (Plasmodium falciparum (isolate 3D7)) (P62344 whole entry, looked up): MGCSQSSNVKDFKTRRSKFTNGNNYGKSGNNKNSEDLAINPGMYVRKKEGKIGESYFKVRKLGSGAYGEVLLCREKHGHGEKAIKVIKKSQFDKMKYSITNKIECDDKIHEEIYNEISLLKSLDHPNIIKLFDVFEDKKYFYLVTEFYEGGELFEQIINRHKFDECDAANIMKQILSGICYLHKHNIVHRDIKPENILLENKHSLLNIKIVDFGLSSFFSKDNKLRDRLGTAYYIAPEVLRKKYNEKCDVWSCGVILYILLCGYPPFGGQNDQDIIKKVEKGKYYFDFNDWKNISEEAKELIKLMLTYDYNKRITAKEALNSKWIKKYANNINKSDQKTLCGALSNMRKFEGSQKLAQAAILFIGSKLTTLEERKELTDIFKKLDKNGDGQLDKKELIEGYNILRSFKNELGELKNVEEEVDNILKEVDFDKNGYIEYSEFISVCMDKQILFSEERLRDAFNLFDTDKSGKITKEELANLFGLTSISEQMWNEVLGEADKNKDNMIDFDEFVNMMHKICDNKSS
compound,measurement,setting,value
CS(=O)(=O)CCNCc1ccc(-c2ccc3ncnc(Nc4ccc(OCc5ccccc5)c(Cl)c4)c3c2)o1,growth inhibition,[1],76% (active)
same,inhibition,[2],4% (inactive)
same,inhibition,[3],-7% (inactive)
same,growth inhibition,[4],101% (active)
same,liver cell % of control,[5],113%
same,parasite % of control,[5],73.2% (inactive)
same,percent of negative control (+Dex),[6],73.5% (inactive)
same,z-score,[6],-1.31
same,z-score,[7],-0.785 (inactive)
same,z-score,[8],2.12 (inactive)
same,fraction signal,[9],-0.0085 (inactive)
same,outcome,[10],inactive
same,outcome,[11],inactive
same,outcome,[12],inactive
same,outcome,[13],inactive
same,z-score,[14]; [16],-0.588 (inactive)
same,z-score,[14]; [17],-0.304
Cn1cc(C2=C(c3cccc(Cl)c3)C(=O)NC2=O)c2ccccc21,liver cell % of control,[5],109%
same,parasite % of control,[5],69.6% (inactive)
same,percent of negative control (+Dex),[6],106% (inactive)
same,z-score,[6],0.59
same,EGFP object count,[15],5
same,EGFP/DsRed ratio,[15],0.137 (inactive)
same,fraction signal,[9],0.0035 (inactive)
O=C1NC(=NCc2ccccn2)SC1=Cc1ccc2ncccc2c1,liver cell % of control,[5],105%
same,parasite % of control,[5],37.5% (inactive)
same,percent of negative control (+Dex),[6],94% (inactive)
same,z-score,[6],0.165
same,EGFP object count,[15],6.5
same,EGFP/DsRed ratio,[15],0.264 (inactive)
same,fraction signal,[9],0.01 (inactive)
O=C1NC(=NCCc2ccc(F)cc2)SC1=Cc1ccc2ncccc2c1,liver cell % of control,[5],127%
same,parasite % of control,[5],57.5% (inactive)
same,percent of negative control (+Dex),[6],99.5% (inactive)
same,z-score,[6],0.5
same,EGFP object count,[15],1.5
same,EGFP/DsRed ratio,[15],0.0132 (inactive)
same,fraction signal,[9],0.0035 (inactive)
Cn1cc(C2=C(c3c[nH]c4ccccc34)C(=O)NC2=O)c2ccccc21,liver cell % of control,[5],85.3%
same,parasite % of control,[5],60.7% (inactive)
same,percent of negative control (+Dex),[6],101% (inactive)
same,z-score,[6],-1.61
same,EGFP object count,[15],73
same,EGFP/DsRed ratio,[15],0.286 (inactive)
same,fraction signal,[9],0.0015 (inactive)
CS(=O)(=O)N1CCC(Nc2ncc(C(=O)c3c(F)cccc3F)c(N)n2)CC1,liver cell % of control,[5],89.5%
same,parasite % of control,[5],70.6% (inactive)
same,percent of negative control (+Dex),[6],88.5% (inactive)
same,z-score,[6],-0.28
same,EGFP object count,[15],2
same,EGFP/DsRed ratio,[15],0.123 (inactive)
same,fraction signal,[9],-0.005 (inactive)
COc1cccc2c1c(C1=C(c3cn(C)c4ccccc34)C(=O)NC1=O)cn2C,liver cell % of control,[5],85.8%
same,parasite % of control,[5],34.6% (inactive)
same,percent of negative control (+Dex),[6],103% (inactive)
same,z-score,[6],0.84
same,EGFP object count,[15],12.5
same,EGFP/DsRed ratio,[15],0.282 (inactive)
same,fraction signal,[9],-0.0155 (inactive)
O=S(=O)(CCNCc1ccc(-c2ccc3ncnc(Nc4ccc(OCc5cccc(F)c5)c(Cl)c4)c3c2)o1)c1ccccc1,liver cell % of control,[5],108%
same,parasite % of control,[5],102% (inactive)
same,percent of negative control (+Dex),[6],96.5% (inactive)
same,z-score,[6],-0.355
same,z-score,[7],-0.37 (inactive)
same,z-score,[8],3.07 (inactive)
same,fraction signal,[9],-0.004 (inactive)
same,z-score,[14]; [16],0.171 (inactive)
same,z-score,[14]; [17],-0.45
NC(=O)CCc1ccccc1Oc1nccc(-c2c(-c3ccc(F)cc3)ncn2C2CCNCC2)n1,liver cell % of control,[5],91.6%
same,parasite % of control,[5],151% (inactive)
same,percent of negative control (+Dex),[6],95.5% (inactive)
same,z-score,[6],0.275
same,z-score,[7],0.875 (inactive)
same,z-score,[8],0.861 (inactive)
same,fraction signal,[9],-0.0055 (inactive)
same,z-score,[14]; [16],-0.2 (inactive)
same,z-score,[14]; [17],-0.462
COc1cccc(C2=C(c3cn(C)c4ccccc34)C(=O)NC2=O)c1,liver cell % of control,[5],216%
same,parasite % of control,[5],15.4% (inactive)
same,percent of negative control (+Dex),[6],110% (inactive)
same,z-score,[6],-0.735
same,EGFP object count,[15],9.5
same,EGFP/DsRed ratio,[15],0.204 (inactive)
same,fraction signal,[9],-0.003 (inactive)
Nc1c(C(=O)c2ccccc2)cnn1-c1ccc(F)cc1,liver cell % of control,[5],97.1%
same,parasite % of control,[5],76.7% (inactive)
same,percent of negative control (+Dex),[6],152% (active)
same,z-score,[6],5.57
same,EGFP object count,[15],5
same,EGFP/DsRed ratio,[15],0.17 (inactive)
same,fraction signal,[9],-0.0025 (inactive)
